# Unmarked numbers belong to inactive results. The rule behind the calls is not given here.
# Molecular target: Pantothenate synthetase (Mycobacterium tuberculosis (strain ATCC 25618 / H37Rv)) (UniProt P9WIL5)
# Assay: Recombinant Mtb pantothenate synthetase (PanC) inhibitors, coupled enzyme, confirmatory (AID 375);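 note: 0% = full reaction with vehicle and 100% = no enzyme background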
# Conditions: coupled enzyme assay; at 10 µM, hits give high values
# Pantothenate synthetase (Mycobacterium tuberculosis (strain ATCC 25618 / H37Rv)), sequence (P9WIL5 whole entry, looked up): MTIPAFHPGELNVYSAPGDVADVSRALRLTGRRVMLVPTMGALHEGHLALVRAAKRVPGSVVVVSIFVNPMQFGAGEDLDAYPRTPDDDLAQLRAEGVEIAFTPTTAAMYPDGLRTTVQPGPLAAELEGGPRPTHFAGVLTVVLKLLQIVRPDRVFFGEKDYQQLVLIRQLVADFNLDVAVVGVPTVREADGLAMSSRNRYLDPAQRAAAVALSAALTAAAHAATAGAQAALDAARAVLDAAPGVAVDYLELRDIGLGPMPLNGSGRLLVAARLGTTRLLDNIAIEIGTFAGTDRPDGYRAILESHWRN
row,SMILES,inhibition [%]
1,C=CCn1c(SCc2cc(=O)n3ccsc3n2)nnc1C1CCCCC1,0
2,CCc1ccc(CCC(=O)Nc2ccc(C)c(C)c2)o1,4
3,COc1ccc(Cn2nnnc2C(c2ccccn2)N2CCN(c3cc(Cl)ccc3C)CC2)cc1 (centres undefined),0
4,O=C(NC1CCCC1)C(c1ccco1)N(Cc1ccccc1)C(=O)c1csnn1 (centres undefined),0
5,O=C(Nc1nnc(C2CCCC2)s1)C1CCN(S(=O)(=O)c2ccc(Cl)cc2)CC1,0
6,CC(C)C(c1nnnn1CC1CCCO1)N1CCN(Cc2ccc3c(c2)OCO3)CC1 (centres undefined),0
7,Nn1c(SCC(=O)NC2CCCCC2)nnc1C1CC1,0
8,CC(C)Cn1c(=O)c(C(=O)Nc2ccccc2S(N)(=O)=O)c(O)c2ccccc21,0
9,COc1ccc(S(=O)(=O)N2CCOCC2)cc1C(=O)Nc1cc(C)on1,0
10,C/C(=N\O)C(=O)NCCCNCCCN(C)C,2
11,CC(=O)Nc1ccc(S(=O)(=O)N(C2=NCC(C)S2)c2ccccc2)cc1 (centres undefined),0
12,Nc1ccc2cn[nH]c2c1,0
13,C=CCn1c(SCC2=C(C(=O)OCC)C(C)NC(=O)N2)nnc1C1CCCCC1 (centres undefined),0
14,COCCNC(=O)CCCCCN1C(=O)CCC1=O,7
15,c1ccc(CC2CCN(Cc3nc(-c4ccccc4)no3)CC2)cc1,3
16,Cn1c(Cl)cnc1C1CC(=O)c2cc(Cl)ccc2O1 (centres undefined),7
17,CCOC(=O)C1=C(C)Nc2ncnn2C1c1ccccc1F (centres undefined),6
18,Cc1nc(N2CCc3ccccc32)[nH]c(=O)c1CCC(C)C,0
19,CCCC(NC(=O)c1ccccc1)c1nc2ccccc2n1Cc1ccc(C(=O)OC)o1 (centres undefined),0
20,Cc1noc(C(=O)Nc2ccc3c(c2)OCO3)c1Cl,0

row,SMILES,inhibition [%]
1,COc1ccc(N(CC(=O)NCCSC(C)(C)C)S(C)(=O)=O)c(OC)c1,2
2,Cc1nc(Sc2cccn2C)c(C(F)(F)F)c(=O)[nH]1,0
3,Cn1c(SCC(N)=O)nnc1C1CCN(S(=O)(=O)c2ccccc2C(F)(F)F)CC1,0
4,O=C(c1ccccc1)c1ccc(N2CCOCC2)c(NC(=O)c2ccco2)c1,11
5,COc1cccc(-c2nnc(NC(=O)c3ccccc3Br)o2)c1,0
6,O=C(NCc1ccccc1)N1CCn2c(nc3ccccc32)C1,3
7,Cc1nc2ccccc2c2oc(C(=O)N3CCN(C(=O)c4ccco4)CC3)cc12,0
8,O=C(CN1CCN(Cc2ccccc2)CC1)Nc1ccc(Cl)cn1,3
9,COc1ccc(CCNS(=O)(=O)c2ccc(C(=O)NCc3ccco3)cc2)cc1OC,0
10,CN(C)c1ccc(NC(=O)Cn2cc3c(n2)CCCC3)cc1,0
11,CCOc1cc(-c2nc(-c3ccccc3OC)no2)cc(OCC)c1OCC,12
12,COc1ccc(CCN2C(=O)CC(N3CCN(S(=O)(=O)c4ccccc4)CC3)C2=O)cc1 (centres undefined),0
13,c1ccc(-n2ncc3c(N4CCCCC4)ncnc32)cc1,0
14,COc1ccc(C)cc1-n1nnnc1SCC(=O)Nc1cc(C)on1,0
15,COc1ccc(S(=O)(=O)N2CCC(C(=O)c3ccc4c(c3)OCCO4)CC2)cc1,0
16,Nc1ccc(S(=O)(=O)Nc2ncccn2)cc1,6
17,Cc1ccc(N=Cc2ccc[nH]2)c(O)c1,0
18,CC(=O)NC(Cc1ccccc1)C(=O)NC1CCN(C(=O)c2cnccn2)CC1 (centres undefined),0
19,CCN(CC)c1ccc(C(=O)n2cnc3ccccc32)cc1,4

# From PubChem BioAssay
